Reference: PubChem BioAssay
Results with a measured potency or affinity are listed apart. Calls of active or inactive are those of the source. The limit is not given here; nearly all actives have IC50 up to about 0.91 µM.

What follows are molecules tested against Calcium-dependent protein kinase 4 (Plasmodium falciparum (isolate 3D7)) (UniProt Q8IBS5) (assay: PfCDPK4 kinase inhibitors, biochemical, TCAMS library (AID 1159588)). Conditions: recombinant PfCDPK4, Kinase-Glo ATP depletion luminescence.
Calcium-dependent protein kinase 4 (Plasmodium falciparum (isolate 3D7)), sequence (Q8IBS5 whole entry, looked up): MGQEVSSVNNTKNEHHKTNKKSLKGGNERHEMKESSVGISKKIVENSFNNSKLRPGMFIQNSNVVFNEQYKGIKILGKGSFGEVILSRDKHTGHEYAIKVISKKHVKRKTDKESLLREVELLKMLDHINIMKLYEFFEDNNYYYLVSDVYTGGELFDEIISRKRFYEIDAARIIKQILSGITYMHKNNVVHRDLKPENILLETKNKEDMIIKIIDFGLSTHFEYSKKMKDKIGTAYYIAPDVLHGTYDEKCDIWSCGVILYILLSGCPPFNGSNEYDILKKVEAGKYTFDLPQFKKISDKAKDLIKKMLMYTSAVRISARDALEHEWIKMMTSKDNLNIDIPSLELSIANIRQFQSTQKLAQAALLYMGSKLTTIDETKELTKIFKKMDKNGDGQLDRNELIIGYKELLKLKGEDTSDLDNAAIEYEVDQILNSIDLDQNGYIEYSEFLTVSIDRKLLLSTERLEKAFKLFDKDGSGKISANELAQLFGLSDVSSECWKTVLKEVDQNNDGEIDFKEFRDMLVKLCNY

outcome, inactive:
CCCCOc1ccc(CNCCCCCCNCc2ccc(OCCCC)c3ccccc23)c2ccccc12
O=C(Nc1ccc(-c2nc3ccccc3[nH]2)cc1)c1cccc(S(=O)(=O)N2CCOCC2)c1
COc1ccc(NC(=O)[C@H](CC(C)C)Nc2cc(C)nc(NCCc3cccs3)n2)cc1
O=C(NCCCCCCNCc1ccc(-c2ccccc2)cc1)Nc1ccc(Cl)c(Cl)c1
O=C(Nc1ccc(-c2ccccc2)cc1)Nc1cccc(Cn2nc(Cl)c(N3CCNCC3)cc2=O)c1
COc1cccc(C2CCN(CCN3CCC(NC(=O)c4ccc(-c5ccc(Cl)cc5)cc4)CC3)CC2)c1
COc1ccc2nc(-c3cccc(C)n3)nc(Nc3ccncc3)c2c1
Cc1nc2c(c(C)nn2C(C)(C)C)c(C)c1CCC(=O)Nc1ccc(CN2CCCC2)cc1
CCCSc1nc2c(c(=O)n1Cc1ccco1)C1(CCCCC1)Cc1ccccc1-2
CN(C)CCOc1cc(NC(=O)Nc2ccc3c(c2)CCCC3=O)ccc1I
Nc1c2ccccc2nc2ccc(-c3ccccc3)cc12
CN1CCC(NCc2ccc(-c3cccc(S(=O)(=O)NCCc4ccccn4)c3)cc2)CC1
Cc1ccc2sc(N(CCCn3ccnc3)C(=O)c3ccco3)nc2c1C
Cc1ccc(-c2cc3nc4c(c(NCCCn5ccnc5)n3n2)CCC4)cc1
O=S(=O)(c1ccccc1)C1CC1
CCCCCCc1ncc(-c2cc3cc(O)c(-c4ccccc4)cc3oc2=O)s1
Cc1cc(N[C@@H](Cc2ccccc2)C(=O)NCCc2ccccc2)nc(NCCc2cccs2)n1
COc1ccc(Nc2nccc(N3CCC(NC(=O)Nc4cccc(C(C)=O)c4)C3)n2)cc1 (stereo not given)
O=C(Nc1ccc(Cl)c(Cl)c1)C1CCC(=O)N1[C@@H](Cc1ccccc1)C(=O)NCCc1ccc(Cl)cc1 (stereo not given in full)
CC(C)(C)OC(=O)/C=C(\C(=O)OCc1ccc([N+](=O)[O-])cc1)c1csc(NC(c2ccccc2)(c2ccccc2)c2ccccc2)n1
COC(=O)c1sc(-c2ccc(Cl)cc2)cc1N(CCCN1CCC(N2CCCCC2)CC1)S(=O)(=O)c1ccc(C)cc1
CN1C(=C2SC(=Nc3ccc4ncccc4c3)N(Cc3ccccc3)C2=O)Sc2ccc(Cl)cc21
N#Cc1cccc(NC(=O)NC2CCN(CCCCCNC(=O)[C@@H]3C[C@H]3c3ccc(Cl)c(Cl)c3)CC2)c1
CC(C)(C)COc1ccc2c(N)n[nH]c2c1
COc1cc(NC2CCCC(NCc3cn(S(=O)(=O)c4ccccc4)c4ccccc34)C2)nc2ccccc12 (stereo not given)
CN(C)CCNC(=O)c1cc2c(-c3ccc(Cl)cc3)nn(C)c2s1
O=[N+]([O-])c1ccc(Oc2ccccc2CNCC2CCN(CC3CCCCC3)CC2)cc1
COc1cc2nc(NCCc3ccccc3)nc(N(C)Cc3ccccc3)c2cc1OC
COc1ccc2nc(C)cc(NN=Cc3ccc(Cl)cc3)c2c1
CN(C)CCOc1ccc(NC(=O)Nc2ccnc3c(Br)cccc23)cc1Cl
COc1cc(-c2nc(-c3ccccc3)c(-c3ccc(C(=O)c4ccc(F)cc4)cc3)[nH]2)cc(OC)c1O
O=C(/C=C/c1ccc(Cl)c(Cl)c1)NCCCCCN1CCC(c2[nH]nc(-c3ccccc3)c2Br)CC1
c1ccc(CN2CCN(c3cc(-c4cncc(-c5ccccc5)c4)nc(-c4ccccc4)n3)CC2)cc1
Cc1ccc(-n2cc(CNCCc3ncc(C)[nH]3)c(-c3ccc(F)cc3)n2)cc1
Cc1cc(C(=O)Nc2ccc(C)c(-c3nc(N(C(=O)c4ccc(F)c(C)c4)C4CCNCC4)nc4c3ccc(=O)n4-c3c(F)cccc3F)c2)ccc1F
CCC(O)(C#Cc1c(C)nc(N)nc1N)CC
COc1ccc(CC(=O)NC2CCN(c3ccnc4cc(Cl)ccc34)C2)cc1 (stereo not given)
O=C(Nc1ccc(Cl)cc1)N[C@H]1CCN(Cc2ccc(OCCCN3CCCCC3)cc2)C1
O=C(C=Cc1ccc(-c2nc3ccccc3[nH]2)cc1)NC1CCN(Cc2ccccc2)CC1
Nc1c2c(nc3ccc(C(=O)Nc4ccccc4)cc13)CCCC2
